Results on 86 molecules are retold here after PubChem BioAssay AID504652 (National Center for Advancing Translational Sciences (NCATS), 2011).

Out of some 360,000 compounds screened, about 11,000 (3.1%) were called active. No stated cut-off is given here; in the data, active means activity change below about -30%; inactive means the rest. Only a selection was taken, and actives are over-represented in it overall.
On the % scale 0 is the no-effect control and ±100 the full control effect.

Chain of D(1A) dopamine receptor (Homo sapiens) (P21728 whole entry, looked up): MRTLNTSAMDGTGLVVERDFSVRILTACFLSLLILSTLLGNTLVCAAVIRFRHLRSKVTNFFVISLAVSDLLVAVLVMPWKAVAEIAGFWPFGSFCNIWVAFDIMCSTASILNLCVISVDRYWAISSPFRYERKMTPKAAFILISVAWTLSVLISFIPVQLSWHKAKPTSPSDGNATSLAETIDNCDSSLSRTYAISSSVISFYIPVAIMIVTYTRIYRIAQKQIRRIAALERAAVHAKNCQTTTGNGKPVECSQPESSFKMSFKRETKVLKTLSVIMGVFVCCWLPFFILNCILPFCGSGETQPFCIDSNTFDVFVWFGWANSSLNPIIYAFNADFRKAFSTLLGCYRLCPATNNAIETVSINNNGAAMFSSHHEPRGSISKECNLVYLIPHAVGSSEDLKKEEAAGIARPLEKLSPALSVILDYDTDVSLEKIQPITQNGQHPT

The experiment concerns the target D(1A) dopamine receptor (Homo sapiens) (UniProt P21728). The experiment is described as follows: Antagonist of Human D 1 Dopamine Receptor: qHTS. To be noted: HEK293 TREx D1 cells, calcium flux, dopamine EC80; at 10 µM; stronger effect = lower value. An outline of the steps: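 Cells carrying a force-coupled, tetracycline-inducible human D1 receptor report calcium flux. Each well gets a 10 s baseline, compound with 180 s monitoring, then an EC80 dopamine stimulus with a second 180 s kinetic read.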
(In general: qHTS replaces the single test concentration by a dilution series.)
For the molecule `Fc1ccc(CN2CCc3nc(Nc4ccccc4)ncc3C2)cc1F`, the activity change, negative = inhibition was 5.84% (inactive). As to `Cc1ccc2[nH]cc(CCNC(=O)c3ccc([N+](=O)[O-])cc3)c2c1`, the activity change, negative = inhibition is -29.3% (inactive). Then `CCn1c(CNC(=O)C23CC4CC(CC(C4)C2)C3)nnc1SCC(=O)Nc1ccc(OC)cc1`, with 17.4% (inactive).

For `CC(=O)N1CCCc2cc(S(=O)(=O)N3CCC(C(=O)NC4CCCCC4)CC3)ccc21`, the activity change, negative = inhibition is 0.0767% (inactive). Then `O=C(c1ccc(F)cc1)n1cc(C(=S)N2CCOCC2)c2ccccc21`, with -30.2% (active); and `Cc1c(C(=O)NCC2CCCO2)sc2nc(-c3ccccc3)cn12` (stereo unspecified), with 2.03% (inactive). `Cc1cccc(OCC(=O)NCC(=O)N/N=C/c2ccc(N(C)C)cc2)c1`: the activity change, negative = inhibition is -31.7% (active). The figure for `COc1ccccc1N1CCN(c2ccc(=O)n(CC(=O)NCc3ccc(OC(C)C)cc3)n2)CC1` is 23.5% (inactive).

In the case of `COc1ccc(NC(=O)NC(C)c2c(-n3cccc3)sc(C)c2C)cc1OC` (stereo unspecified), the activity change, negative = inhibition was -6.54% (inactive). Then `CCCn1c2ccccc2c2cnn(CC(=O)N(C)c3ccccc3CC)c(=O)c21`, with -1.54% (inactive); and `CC(=O)N1CCCc2ccc(NS(=O)(=O)c3ccc(F)cc3F)cc21`, with 8.04% (inactive). Then `CCOC(=O)C1=C(CN2CCc3ccccc32)NC(=O)NC1c1ccc(Cl)cc1` (stereo unspecified), with 19.3% (inactive). As to `CN(C)CCCn1c(=O)n(Cc2ccccc2)c(=O)c2c3c(sc21)CCCCC3`, the activity change, negative = inhibition is 3.11% (inactive). Then `Cn1nc(C(F)(F)F)c2cc(NC(=O)OCC(C)(C)C)sc21`, with -42.5% (active). Then `O=C(Nc1c(-c2ccc(F)cc2)nc2ccccn12)c1cccc(F)c1`, with -0.545% (inactive); and `CCOc1ccc(OCC)c(NS(=O)(=O)c2ccc3[nH]c(=O)ccc3c2)c1`, with -7.27% (inactive). Take `Cc1ccc(Nc2c(-c3ccc(C)cc3)nc3cnccn23)cc1`: the activity change, negative = inhibition is 12.3% (inactive). The figure for `COC(=O)[C@]1(C)N[C@H](c2ccc(-c3ccc(Cl)c(Cl)c3)cc2)[C@@H]2C(=O)N(C)C(=O)[C@@H]21` is -31.4% (active); for `COc1cccc(C2C(C(=O)Nc3ccc(C)cc3C)=C(C)Nc3c(C(=O)Nc4ccccc4)cnn32)c1` (stereo unspecified) it is 0.0774% (inactive). Turning to `Cc1ccc(NS(=O)(=O)c2cn(C)c(=O)n(C)c2=O)c(C)c1`, the activity change, negative = inhibition is -34.8% (active).

As to `Cc1ccc(NC(=O)C(Cc2ccccc2)NS(=O)(=O)c2ccc3c(c2)oc(=O)n3C)cc1C` (stereo unspecified), the activity change, negative = inhibition is -42.8% (active). For `CC(C)C[C@H](NC(=O)C1CC(=O)N(c2ccc3c(c2)OCCO3)C1)C(=O)NC1CCCC1` (stereo partly specified), the activity change, negative = inhibition is -44.1% (active). Then `CC(=O)Cn1cnc2c(cnn2-c2ccccc2)c1=O`, with -39.3% (active); and `NS(=O)(=O)c1ccc(NC(=O)COc2ccc(S(=O)(=O)NC3CCCCC3)cc2)cc1`, with 9.54% (inactive); and `CCN(Cc1ccccc1)S(=O)(=O)c1ccc2c(c1)CCCN2C(C)=O`, with -20% (inactive). On to `CC1CCCCN1CC(=O)N1CCCc2c1c(=O)oc1ccc(OCc3ccccc3)cc21` (stereo unspecified), for which the activity change, negative = inhibition was 4.23% (inactive).

As for `COc1ccc(OC)c(CNC(=O)c2c3c(nc4ccccc24)C(=O)N(C2CCCCC2)C3)c1`, the activity change, negative = inhibition is 18.9% (inactive). The figure for `Cc1cc(-c2ccc(S(=O)(=O)N3CCc4ccccc4C3)s2)on1` is -15.7% (inactive). For the molecule `CCCc1cc(C(=O)Nc2ccc(C(=O)OC)cc2)cs1`, the activity change, negative = inhibition is -31.2% (active). Consider `Cc1ccccc1NC(=S)N(CCCN1CCOCC1)Cc1cccs1`, for which the activity change, negative = inhibition is -5.87% (inactive). On to `COc1ccc2cc1Oc1ccc(cc1)C[C@H]1c3cc(c(OC)cc3CCN1C)Oc1c(O)c(OC)cc3c1[C@H](C2)N(C)CC3`, for which the activity change, negative = inhibition was -27.6% (inactive).

For the molecule `CCn1cc(CN2CCC(C(=O)Nc3cccc(-c4cccc(Cl)c4)c3)CC2)cn1`, the activity change, negative = inhibition was -38.6% (active). The figure for `Fc1ccccc1Cn1cnc(NC(=S)NCCc2ccccc2)n1` is 0.584% (inactive); for `COc1ccc(NC(C(=O)Nc2cccc(C(C)=O)c2)c2ccccc2)cc1` (stereo unspecified) it is 0.474% (inactive); for `COCCCNC(=O)c1ccc(NC(=O)c2nsc3ccccc23)cc1` it is -4.68% (inactive).

With `Cc1ccc(-n2nnnc2CNC(=O)c2ccccc2C)cc1C`, the activity change, negative = inhibition was -3.19% (inactive). With `CC1=C(C(=O)N2CCN(c3cccc(C(F)(F)F)c3)CC2)C2(CCCCC2)OC1=O`, the activity change, negative = inhibition was -3.32% (inactive). Then `Cn1nc(-c2ccccc2)c(-c2ccccc2)c(C(=O)Nc2ccc(S(N)(=O)=O)cc2)c1=O`, with -1.5% (inactive); and `COc1ccc(CNS(=O)(=O)c2cc(-c3cc(C)no3)ccc2C(C)C)cc1`, with -31% (active); and `COC(=O)c1sccc1NC(=O)c1ccc(Cl)cc1`, with 1.11% (inactive). Then `O=C(NCCCN1CCOCC1)c1ccccc1NS(=O)(=O)c1ccc(Br)cc1`, with -0.557% (inactive); and `COc1ccc(/C=C/c2nc(C#N)c(NCc3ccc(F)cc3)o2)cc1OC`, with -16% (inactive); and `CC(C)(C)n1nc2c(c1NC(=O)c1cc3ccccc3o1)CSC2`, with 6.7% (inactive). Then `COc1cc(COCC(O)CN2CCN(Cc3ccc4c(c3)OCO4)CC2)cc(OC)c1OC` (stereo unspecified), with -31.1% (active); and `CCn1cc(C(=O)N(C)Cc2ccccc2)c(=O)c2cc(S(=O)(=O)N3CCCCCC3)ccc21`, with -14.7% (inactive). In the case of `CCCCOc1ccc(Cn2c(=O)oc3ccc(C)cc32)cc1OC`, the activity change, negative = inhibition is -3.29% (inactive). The figure for `Cc1ccc(S(=O)(=O)c2nc(-c3ccco3)oc2SCC(=O)Nc2ccc(F)cc2)cc1` is -3.5% (inactive); for `COC(=O)c1ccc(/C=N/OCC(=O)Nc2cc(F)ccc2F)cc1` it is -33% (active); for `COC(=O)CSc1nnc(NC(=O)CCc2ccccc2)s1` it is 5.96% (inactive). Then `Cc1ccc(S(=O)(=O)n2nc(C)c(S(=O)(=O)N3CCCCCC3)c2C)cc1`, with 17.9% (inactive); and `COc1ccc(/C(N)=N/OC(=O)Cc2ccccc2)cc1`, with 3.45% (inactive); and `Cc1c(Cl)cccc1NC(=O)CCS(=O)(=O)c1ccc2c(c1)oc(=O)n2C`, with -0.334% (inactive). Turning to `Cc1ccc(Cl)cc1NC(=O)NC1COc2ccccc2C1` (stereo unspecified), the activity change, negative = inhibition is -23% (inactive). As for `COc1cc(NS(=O)(=O)c2ccc(NC(=S)NC(=O)c3ccc(Br)cc3)cc2)ncn1`, the activity change, negative = inhibition was -8.88% (inactive). `CCCCC12CN3CC(C)(CN(C1)C3c1ccc(O)c(OC)c1)C2=O` (stereo unspecified): the activity change, negative = inhibition is 3.82% (inactive). For `COC(=O)c1cc(S(=O)(=O)N2CCN(c3cc(Cl)ccc3C)CC2)c[nH]1`, the activity change, negative = inhibition was 5.54% (inactive). The figure for `CCOc1ccccc1/C=N/NC(=O)CNC(=O)COc1ccccc1` is -1.88% (inactive). Then `CN(C)S(=O)(=O)N1CCN(c2ccc([N+](=O)[O-])cc2)CC1`, with -43% (active); and `COc1ccccc1CN1CCC(CNC(=O)c2cnn(-c3ccccc3Cl)c2C2CCN(C(=O)OC(C)(C)C)CC2)CC1`, with -9.9% (inactive). For the molecule `CC(=O)c1sc(N/N=C\c2ccc(C)cc2)nc1C`, the activity change, negative = inhibition was -54.7% (active). As to `CCc1ccc(-n2nnc(-c3nc(-c4ccccc4)no3)c2C)cc1`, the activity change, negative = inhibition is -9.23% (inactive). Turning to `COc1ccc(Cc2nc3ccc(C(=O)NCc4ccccc4Cl)cc3o2)cc1`, the activity change, negative = inhibition was -19.1% (inactive). For the molecule `CC(=O)c1cccc(Nc2ccc3cc(S(=O)(=O)N4CCC(C)CC4)ccc3n2)c1`, the activity change, negative = inhibition is 13.5% (inactive). The figure for `COc1ccc(-c2nc(Cn3c(=O)cc(C)c4c(C)nn(-c5ccccc5)c43)c(C)o2)cc1OC` is 0.18% (inactive); for `O=C(Nc1ccc(S(=O)(=O)N2CCC(c3nc4ccccc4s3)CC2)cc1)c1ccccc1F` it is 11% (inactive); for `CCC(C(=O)OCC(=O)Nc1c(Cl)cc(Cl)cc1Cl)c1ccccc1` (stereo unspecified) it is -5.4% (inactive). Turning to `Cc1ccccc1C(=O)N(Cc1ccc(N(C)C)cc1)CC1CCCO1` (stereo unspecified), the activity change, negative = inhibition was 12.9% (inactive). Regarding `CCOC(=O)c1ccc(NC(=O)Cn2cc(S(=O)(=O)Cc3ccccc3F)c3ccccc32)cc1`, the activity change, negative = inhibition was 16.6% (inactive).

For the molecule `O=C(CSc1nccn1C1CCCC1)Nc1cc(C(F)(F)F)ccc1Cl`, the activity change, negative = inhibition is -16% (inactive). The figure for `COC(=O)c1ccc(NC(=O)Nc2ccc(C)cc2)cc1` is -35.1% (active); for `CCOc1ccccc1NC(=O)Cn1c(=O)n(-c2cccc(C)c2)c(=O)c2c1c1cc(OC)ccc1n2C` it is 9% (inactive); for `CN(C)c1ccc(C(CNS(=O)(=O)c2cc(F)ccc2F)N2CCOCC2)cc1` (stereo unspecified) it is -3.66% (inactive). The figure for `CCOc1ccc(CN(C)C(=O)c2ccc(=O)[nH]c2)cc1` is 10.3% (inactive); for `O=C(NCCC1=CCCCC1)c1ccc2c(c1)N(Cc1ccccc1F)C(=O)c1ccccc1S2(=O)=O` it is -12.5% (inactive). The figure for `O=C(Cn1c(=O)n(-c2ccc(F)cc2)c(=O)c2sccc21)Nc1cccc(C(F)(F)F)c1` is 10.9% (inactive); for `Cc1sc(C2C(C#N)=C(N)N(c3cccc(Cl)c3)C3=C2C(=O)CCC3)cc1CN1CCOCC1` (stereo unspecified) it is -16.8% (inactive); for `COc1ccc(-c2nc3c(c(SCC(=O)Nc4ccc(C(=O)O)cc4)n2)Cc2ccccc2O3)cc1` it is -4.63% (inactive).

Turning to `COc1cc(C(=S)N2CCOCC2)cc(OC)c1OC(=O)c1ccc([N+](=O)[O-])cc1[N+](=O)[O-]`, the activity change, negative = inhibition is -16.4% (inactive). Turning to `OCC1(CCc2ccccc2)CCN(Cc2ccc3nsnc3c2)CC1`, the activity change, negative = inhibition was -86% (active).

Take `Cc1oc2ncn(CC(C)C)c(=O)c2c1C(=O)N1CCN(c2ccccc2F)CC1`: the activity change, negative = inhibition was -5.83% (inactive). Regarding `CCCC(=O)Nc1cc(OCC)c(NC(=O)NC2CCCCC2)cc1OCC`, the activity change, negative = inhibition was -5.85% (inactive). For `Cc1noc(C)c1-c1ccc2ncnc(NCc3ccc(F)c(F)c3)c2c1`, the activity change, negative = inhibition is -25.4% (inactive). Then `Cc1ccc(NC(=O)CCCNC(=O)c2ccc(Cl)cc2)cc1S(=O)(=O)N1CCCCC1`, with 35.4% (inactive); and `CCc1ccccc1NC(=O)c1ccc(F)c(S(=O)(=O)NC2CCCCCC2)c1`, with -16.4% (inactive). Take `COc1ccccc1NC(=O)Cn1cnc2ccc(S(=O)(=O)N3CCC(C)CC3)cc2c1=O`: the activity change, negative = inhibition is 0.0222% (inactive). Turning to `O=C(Cc1cccs1)Nc1nnc(SCc2ccc(F)cc2)s1`, the activity change, negative = inhibition was -79.5% (active).
